# Several values for one entry are separate records, joined by “and”; a condition that tells them apart may be missing. Equal values may be shown once. This is part of a sample that, as a whole, favours compounds with a hit. Of some 79,000 tested, about 15% had one in any assay. The source holds several records for some structures; these can differ, active in one and inactive in another. Activity calls are given as the source filed them. No stated cut-off is given here; in the data, active means growth inhibition above about 70%; inactive means the rest.
# Legend:
# [1] = NCI Yeast Anticancer Drug Screen. Data for the rad50EPP+ strain (AID 151);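 further: 0% = growth of vehicle-treated control cultures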; conditions: S. cerevisiae rad50 mutant strain, stronger effect = higher value
# Summary of the method: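 Compounds were applied to the rad50EPP+ yeast strain, which bears a defined DNA repair alteration, and growth inhibition was determined relative to vehicle-treated cultures.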
# [2] = NCI Yeast Anticancer Drug Screen. Data for the rad50 strain (AID 155);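 further: 0% = growth of vehicle-only cultures of the same strain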; conditions: S. cerevisiae rad50 strain growth inhibition, stronger effect = higher value
# Summary of the method: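 Relative growth inhibition (compound vs vehicle) was measured in yeast with a defined repair-gene alteration.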
# [3] = NCI Yeast Anticancer Drug Screen. Data for the mec2-1 strain (AID 157); conditions: S. cerevisiae mec2-1 strain, stronger effect = higher value
# Summary of the method: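 Strain: mec2-1 (DNA repair/cell cycle alteration). Compound exposure, then growth measured; inhibition expressed relative to vehicle.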
# [4] = NCI Yeast Anticancer Drug Screen. Data for the rad14 strain (AID 159);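 further: 0% = growth of vehicle-treated control cultures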; conditions: S. cerevisiae rad14 strain growth inhibition, stronger effect = higher value
# Summary of the method: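 Screen for anticancer potential: a yeast strain altered in DNA damage repair is grown with compound, and reduced growth is quantified against vehicle controls.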
# [5] = NCI Yeast Anticancer Drug Screen. Data for the sgs1 mgt1 strain (AID 161);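 further: 0% = growth of cultures given vehicle only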; conditions: S. cerevisiae sgs1 mgt1 strain, stronger effect = higher value
# Summary of the method: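 Test agents were incubated with a DNA-repair-mutant yeast strain. Growth was then read and compared against vehicle-treated controls.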
# [6] = NCI Yeast Anticancer Drug Screen. Data for the CLN2oe strain (AID 163);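 further: 0% = growth of vehicle-only control cultures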; conditions: S. cerevisiae CLN2oe strain, stronger effect = higher value
# Summary of the method: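 Growth of a genetically modified yeast strain is measured after compound exposure and compared with cultures given vehicle alone.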
# [7] = NCI Yeast Anticancer Drug Screen. Data for the cln2 rad14 strain (AID 165);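 further: 0% = growth equal to vehicle treated cultures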; conditions: S. cerevisiae cln2 rad14 strain, stronger effect = higher value
# Summary of the method: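 Compounds are applied to the cln2 rad14 yeast strain, and growth is then compared with that of vehicle-treated cultures to give inhibition.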
# [8] = NCI Yeast Anticancer Drug Screen. Data for the bub3 strain (AID 167); conditions: S. cerevisiae bub3 mutant strain, stronger effect = higher value
# Summary of the method: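 Screening used yeast with an engineered genetic alteration affecting cell cycle control. Compound-exposed cultures were compared with vehicle cultures, and reduced growth was taken as inhibition.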
# [9] = NCI Yeast Anticancer Drug Screen. Data for the wt2 strain (AID 169);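 further: 0% = growth of vehicle-treated yeast cultures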; conditions: S. cerevisiae wt2 strain growth inhibition, stronger effect = higher value
# Summary of the method: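 This strain belongs to a panel of yeast strains with defined genetic alterations in DNA damage repair or cell cycle control. Compounds are applied, and growth inhibition is measured against vehicle-treated cultures.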
# [10] = NCI Yeast Anticancer Drug Screen. Data for the mlh1 strain (AID 171);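 further: 0% = growth of vehicle-treated control cultures of the same strain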; conditions: S. cerevisiae mlh1 strain growth inhibition, stronger effect = higher value
# Summary of the method: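 Growth of the mutant yeast strain after compound exposure, expressed as inhibition relative to vehicle-only controls.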
# [11] = NCI Yeast Anticancer Drug Screen. Data for the sgs1 strain (AID 173);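 further: 0% = growth of vehicle-only control cultures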; conditions: S. cerevisiae sgs1 mutant, stronger effect = higher value
# Summary of the method: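 Growth of a yeast strain bearing a defined genetic alteration is measured after compound treatment. Inhibition is expressed relative to vehicle-only controls.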
# [12] = NCI Yeast Anticancer Drug Screen. Data for the mlh1 rad18 strain (AID 175); conditions: S. cerevisiae mlh1 rad18 strain growth inhibition, stronger effect = higher value
# Summary of the method: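 Read-out is yeast growth inhibition, calculated against vehicle-only controls. The compound was applied to a strain engineered with DNA damage repair alterations.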
# [13] = NCI Yeast Anticancer Drug Screen. Data for the rad18 strain (AID 177); conditions: S. cerevisiae rad18 mutant growth inhibition, stronger effect = higher value
# Summary of the method: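 Growth of the mutant yeast strain after compound exposure, normalised to vehicle-only cultures.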
# [14] = NCI Yeast Anticancer Drug Screen. Data for the wt1 strain (AID 149);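 further: 0% = growth of vehicle-treated wt1 cultures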; conditions: S. cerevisiae wt1 strain (SPY 50644) growth inhibition, stronger effect = higher value
# Summary of the method: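 Using yeast strain wt1, compound-induced growth inhibition was determined against vehicle-treated cultures.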
# [15] = NCI Yeast Anticancer Drug Screen. Data for the mgt1 strain (AID 153); conditions: S. cerevisiae mgt1 mutant growth inhibition, stronger effect = higher value
# Summary of the method: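 Strain: mgt1 yeast, one of a set carrying defined DNA damage repair or cell cycle control alterations. Compound-treated growth compared with vehicle.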
# [16] = at 5.0 µM (retest, dose inferred, filed as 0.5)
# [17] = at 50.0 µM (retest, dose inferred, filed as 5.0)
smiles,measurement,setting,value
CCCCCCCCCCCCOC1C(COCCN2CCCC2)OC2OC(C)(C)OC21 (stereo not drawn),growth inhibition,[1]; at 1.2 µM,36% (inactive)
same,growth inhibition,[1]; at 3.7 µM,27% (inactive)
same,growth inhibition,[1]; at 11.0 µM,2% (inactive)
same,growth inhibition,[1]; at 33.0 µM,97% (active)
same,growth inhibition,[1]; at 100.0 µM,98% (active)
same,growth inhibition,[2]; at 1.2 µM,5% (inactive)
same,growth inhibition,[2]; at 3.7 µM,1% (inactive)
same,growth inhibition,[2]; [16],13% (inactive)
same,growth inhibition,[2]; at 11.0 µM,98% (active)
same,growth inhibition,[2]; at 33.0 µM,98% (active)
same,growth inhibition,[2]; [17],99% (active)
same,growth inhibition,[2]; at 50.0 µM,93% (active)
same,growth inhibition,[2]; at 100.0 µM,98% (active)
same,growth inhibition,[3]; at 1.2 µM,18% (inactive)
same,growth inhibition,[3]; at 3.7 µM,11% (inactive)
same,growth inhibition,[3]; [16],2% (inactive)
same,growth inhibition,[3]; at 11.0 µM,97% (active)
same,growth inhibition,[3]; at 33.0 µM,99% (active)
same,growth inhibition,[3]; [17],99% (active)
same,growth inhibition,[3]; at 50.0 µM,93.4% (active)
same,growth inhibition,[3]; at 100.0 µM,98% (active)
same,growth inhibition,[4]; at 1.2 µM,11% (inactive)
same,growth inhibition,[4]; at 3.7 µM,14% (inactive)
same,growth inhibition,[4]; at 11.0 µM,98% (active)
same,growth inhibition,[4]; at 33.0 µM,98% (active)
same,growth inhibition,[4]; at 100.0 µM,98% (active)
same,growth inhibition,[5]; [16],19% (inactive)
same,growth inhibition,[5]; [17],99% (active)
same,growth inhibition,[5]; at 50.0 µM,90.2% (active)
same,growth inhibition,[6]; at 1.2 µM,-5% (inactive)
same,growth inhibition,[6]; at 3.7 µM,23% (inactive)
same,growth inhibition,[6]; at 11.0 µM,71% (active)
same,growth inhibition,[6]; at 33.0 µM,98% (active)
same,growth inhibition,[6]; at 100.0 µM,98% (active)
same,growth inhibition,[7]; [16],42% (inactive)
same,growth inhibition,[7]; [17],97% (active)
same,growth inhibition,[7]; at 50.0 µM,90.3% (active)
same,growth inhibition,[8]; at 1.2 µM,-18% (inactive)
same,growth inhibition,[8]; at 3.7 µM,-16% (inactive)
same,growth inhibition,[8]; [16],29% (inactive)
same,growth inhibition,[8]; at 11.0 µM,96% (active)
same,growth inhibition,[8]; at 33.0 µM,98% (active)
same,growth inhibition,[8]; [17],98% (active)
same,growth inhibition,[8]; at 50.0 µM,88.5% (active)
same,growth inhibition,[8]; at 100.0 µM,98% (active)
same,growth inhibition,[9]; at 1.2 µM,-13% (inactive)
same,growth inhibition,[9]; at 3.7 µM,-28% (inactive)
same,growth inhibition,[9]; at 11.0 µM,78% (active)
same,growth inhibition,[9]; at 33.0 µM,98% (active)
same,growth inhibition,[9]; at 100.0 µM,98% (active)
same,growth inhibition,[10]; at 1.2 µM,25% (inactive)
same,growth inhibition,[10]; at 3.7 µM,27% (inactive)
same,growth inhibition,[10]; at 11.0 µM,94% (active)
same,growth inhibition,[10]; at 33.0 µM,98% (active)
same,growth inhibition,[10]; at 100.0 µM,98% (active)
same,growth inhibition,[11]; at 1.2 µM,22% (inactive)
same,growth inhibition,[11]; at 3.7 µM,21% (inactive)
same,growth inhibition,[11]; at 11.0 µM,97% (active)
same,growth inhibition,[11]; at 33.0 µM,98% (active)
same,growth inhibition,[11]; at 100.0 µM,98% (active)
same,growth inhibition,[12]; [16],16% (inactive)
same,growth inhibition,[12]; [17],99% (active)
same,growth inhibition,[12]; at 50.0 µM,90% (active)
same,growth inhibition,[13]; at 1.2 µM,37% (inactive)
same,growth inhibition,[13]; at 3.7 µM,27% (inactive)
same,growth inhibition,[13]; at 11.0 µM,97% (active)
same,growth inhibition,[13]; at 33.0 µM,98% (active)
same,growth inhibition,[13]; at 100.0 µM,97% (active)
COc1cccc2c1C(=O)c1c(O)c3c(c(O)c1C2=O)CC(O)(C(=O)CO)CC3OC1CC(N)C(O)C(C)O1 (stereo not drawn),growth inhibition,[2]; [16],13% (inactive) and 24% (inactive) and 34% (inactive)
same,growth inhibition,[2]; [17],13% (inactive) and 18% (inactive) and 91% (active)
same,growth inhibition,[3]; [16],7% (inactive) and 6% (inactive) and 14% (inactive)
same,growth inhibition,[3]; [17],8% (inactive) and 10% (inactive) and 58% (inactive)
same,growth inhibition,[5]; [16],7% (inactive) and 16% (inactive) and 25% (inactive)
same,growth inhibition,[5]; [17],0% (inactive) and 4% (inactive) and 71% (active)
same,growth inhibition,[8]; [16],10% (inactive) and 15% (inactive) and 18% (inactive)
same,growth inhibition,[8]; [17],13% (inactive) and 16% (inactive) and 76% (active)
same,growth inhibition,[12]; [16],-5% (inactive) and 20% (inactive) and 42% (inactive)
same,growth inhibition,[12]; [17],-1% (inactive) and 3% (inactive) and 94% (active)
CN(C)N=Nc1ccc(NC=O)cc1,growth inhibition,[14]; at 1.2 µM,-2% (inactive)
same,growth inhibition,[14]; at 3.7 µM,1% (inactive)
same,growth inhibition,[14]; at 11.0 µM,9% (inactive)
same,growth inhibition,[14]; at 33.0 µM,92% (active)
same,growth inhibition,[14]; at 100.0 µM,99% (active)
same,growth inhibition,[15]; at 1.2 µM,20% (inactive)
same,growth inhibition,[15]; at 3.7 µM,27% (inactive)
same,growth inhibition,[15]; at 11.0 µM,23% (inactive)
same,growth inhibition,[15]; at 33.0 µM,88% (active)
same,growth inhibition,[15]; at 100.0 µM,99% (active)
same,growth inhibition,[2]; at 1.2 µM,5% (inactive)
same,growth inhibition,[2]; at 3.7 µM,4% (inactive)
same,growth inhibition,[2]; [16],23% (inactive)
same,growth inhibition,[2]; at 11.0 µM,17% (inactive)
same,growth inhibition,[2]; at 33.0 µM,97% (active)
same,growth inhibition,[2]; [17],67% (inactive)
same,growth inhibition,[2]; at 50.0 µM,89.7% (active)
same,growth inhibition,[2]; at 100.0 µM,99% (active)
same,growth inhibition,[3]; at 1.2 µM,0% (inactive)
same,growth inhibition,[3]; at 3.7 µM,13% (inactive)
same,growth inhibition,[3]; [16],23% (inactive)
same,growth inhibition,[3]; at 11.0 µM,20% (inactive)
same,growth inhibition,[3]; at 33.0 µM,90% (active)
same,growth inhibition,[3]; [17],47% (inactive)
same,growth inhibition,[3]; at 50.0 µM,91.8% (active)
same,growth inhibition,[3]; at 100.0 µM,99% (active)
same,growth inhibition,[4]; at 1.2 µM,6% (inactive)
same,growth inhibition,[4]; at 3.7 µM,3% (inactive)
same,growth inhibition,[4]; at 11.0 µM,9% (inactive)
same,growth inhibition,[4]; at 33.0 µM,77% (active)

# — PubChem BioAssay (NCI)
